# From PubChem BioAssay (NCI)
# About 83,000 compounds went through this panel and 20% of them were active in at least one assay; those are over-represented in the sample as a whole.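 Negative percent growth values reflect cell death: -40 means 40% of the cells present at the start died, and -100 means all died.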 The source made the active and inactive calls.
# System: COLO 205 colon
# Assay: NCI-60 one-dose screen, 48 h (100 = growth as untreated, 0 = no growth, -100 = all killed)
# Conditions: 10 µM
# Experimental: Cells are grown in 96 well plates and exposed to the test compound for 48 hours. Compounds are tested at a single concentration, which is 10^-5 M for most compounds. The reported endpoint is percent growth (GI% or GIPRCNT), where numbers from 0 - 100% represent growth inhibition, and numbers from -100% - 0 represent cell death. For example, a value of 40 represents 60% growth inhibition. A value of 0 means no net growth occurred over the course of the experiment. A value of -40 indicates 40% of cells at the beginning of the experiment died by the end of the experiment. A value of -100 means all cells are dead at the end of the experiment.
# NCI-60 Human Tumor Cell Lines Screen was performed using the standard one-dose NCI protocol, which is described in more detail at https://dtp.cancer.gov/discovery_development/nci-60/default.htm.
# Compounds with GIPRCNT values below 10 were considered active. Activity score was based on GIPRCNT using the following formula: […]
# Score is 0 for GIPRCNT values of 100 or above, 50 for GIPRCNT values of 0, and 100 for GIPRCNT values of -100.
row,SMILES,growth
1,Oc1ccc(Br)cc1CN1CCN(Cc2ccc(Cl)cc2)CC1,71.1% (inactive)
2,c1ccc(-c2ccc3ccccc3[o+]2)cc1,111% (inactive)
3,NC(=O)C(Br)CBr (stereo not given),-83.4% (active)
4,C1CNC2CCCC2C1 (stereo not given),102% (inactive)
5,CC(=O)OC1CCC2(C)C(=CCC3C4CC(CN5CC5)C(=O)C4(C)CCC32)C1 (stereo not given),89.2% (inactive)
6,CC(=O)O[C@H]1CCC2(C)C(=CCC3C2CCC2(C)/C(=N/OC(=O)c4ccc(N(CCCl)CCCl)cc4)CCC32)C1 (stereo not given in full),69.7% (inactive)
7,O=[N+]([O-])c1cc([N+](=O)[O-])c(Cl)c(Cl)c1Cl,-82.7% (active)
8,C1CN1c1nc(N2CC2)nc(N2CC2)n1,61.4% (inactive)
9,CCN1CC2(CN(CC)C1=S)C(=O)NC(=O)NC2=O,115% (inactive)
10,C=CCN1C(=O)C(CC)(CCC(C)C)C(=O)NC1=S (stereo not given),108% (inactive)
11,CC1([N+](=O)[O-])COP(=O)(Nc2ccc(F)cc2)OC1 (stereo not given),107% (inactive)
12,CN(C)P1(N(C)C)=NP(N(C)C)(N(C)C)=NP(N(C)C)(N(C)C)=N1,113% (inactive)
13,CC1(C)N=C(N)N=C(N)N1c1cccc(C(=O)Nc2cccc(S(=O)(=O)F)c2)c1,120% (inactive)
14,CC(C)Nc1ccc(Nc2ccccc2)cc1,43.6% (inactive)
15,COc1ccccc1N1CCN(CCc2c[nH]c3cc4c(cc23)OCO4)CC1,74.7% (inactive)
16,CC(=O)[O][Hg][CH2]C1(C)COC(C)([CH2][Hg][O]C(C)=O)CO1 (stereo not given),-77.4% (active)
17,CO[C@@H](c1ccccc1Cl)[C@H](C)OC(N)=O,101% (inactive)
18,CSc1ccccc1NP1(=O)OCC(C)([N+](=O)[O-])CO1 (stereo not given),116% (inactive)
19,N#Cc1ncc(/N=C/c2ccc(N(CCCl)CCCl)cc2)s1,99.4% (inactive)
20,COc1cc2c(cc1OC)CN(C)C(C)C2 (stereo not given),102% (inactive)

row,SMILES,growth
1,N#CC1=C(N)Oc2cc3c(cc2C1c1cccs1)OCO3 (stereo not given),-7.45% (active)
2,OC1(c2ccccc2F)c2ccccc2C2=NCCN21 (stereo not given),101% (inactive)
3,COc1cc(C2CC(=O)Nc3nc(N)[se]c32)c(OC)c2c1OCO2 (stereo not given),112% (inactive)
4,Nc1nc(N)c(-c2ccc(Cl)c(Cl)c2)c(/C=C/c2ccc(S(=O)(=O)F)cc2)n1,98.1% (inactive)
5,CCOC(=O)/C(C#N)=C/c1ccc(N(CCCl)CCCl)cc1,112% (inactive)
6,Cc1cc(NC(=O)/C=C/c2ccc([N+](=O)[O-])cc2)ccc1S(=O)(=O)F,102% (inactive)
7,COc1ccc2c(c1)NC1=C(C(=O)OC1)C2c1cc(OC)c(OC)c(OC)c1 (stereo not given),-48.5% (active)
8,C=C=[CH][Sn]([c]1ccccc1)([c]1ccccc1)[c]1ccccc1,-84.2% (active)
9,CC(C)(C)N(Cc1ccccc1)N=O,108% (inactive)
10,CNC(=O)Oc1ccccc1-c1ccccc1,113% (inactive)
11,CCCCN(CCCC)CC(O)c1ccccc1 (stereo not given),134% (inactive)
12,Oc1ccc2c3c1O[C@H]1c4[nH]c5ccccc5c4C[C@@]4(O)C(C2)N(CC2CC2)CC[C@]314,96.9% (inactive)
13,Cc1cc(NC(=O)CCc2ccc(N3C(N)=NC(N)=NC3(C)C)cc2)ccc1S(=O)(=O)F,36% (inactive)
14,CNC(=O)Oc1cccc(N(C)C)c1,108% (inactive)
15,C[As](=O)(O)c1ccc(C(=O)O)cc1,115% (inactive)
16,CN(Cc1cccnc1)N=O,105% (inactive)
17,O=c1[nH]c2cc(Cl)ccc2n1C1CCN(CCCC(c2ccc(F)cc2)c2ccc(F)cc2)CC1,-88.3% (active)
18,CC[C@]12C=CCN3CC[C@@]4(c5ccc(OC)cc5N(C)[C@H]4[C@@](O)(C(=O)OC)[C@@H]1OC(=O)CCCN1CCN(CCCC(=O)O[C@@H]4[C@]5(CC)C=CCN6CC[C@@]7(c8ccc(OC)cc8N(C)[C@H]7[C@@]4(O)C(=O)OC)[C@@H]65)CC1)[C@@H]32,-79% (active)
19,C/C(=N/OC(=O)N(C)C)c1cc(Cl)ccc1Cl,100% (inactive)
20,OC1CCCCC1N1CCC(c2ccccc2)CC1 (stereo not given),107% (inactive)
